Assay outcomes (PubChem)
A selection: hits, their analogues and other compounds. The true share with any hit is near 3.3%.
HGIII-sPLA2 inh = human group III sPLA2 inhibitors, primary screen, biochemical, QFRET, BODIPY PC-A2 liposome substrate; QFRET BODIPY PC-A2 liposome hydrolysis, fluorescence; inhibition, % at 12.2 µM; 370,000 compounds, 0.56% hits; AID 743126, 2013;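 active = inhibition above mean plus 3 SD of compounds lying within the high and low control bounds, cut at about 19% in these data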;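 also: 0% = median of test compound wells and 100% = no enzyme DMSO wells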
UBC9 SUMO inh = inhibitors of in vitro SUMOylation cascade, primary screen, biochemical, HTRF, uHTS; SUMO-conjugating enzyme UBC9 (Homo sapiens), P63279; inhibition, % at 35 µM; HTRF SUMOylation assay, SAE1/SAE2 + UBC9; 290,000 compounds, 0.36% hits; in the data active = inhibition above about 50%, passing the limit was not always enough
Target sequence (P63279 whole entry, looked up): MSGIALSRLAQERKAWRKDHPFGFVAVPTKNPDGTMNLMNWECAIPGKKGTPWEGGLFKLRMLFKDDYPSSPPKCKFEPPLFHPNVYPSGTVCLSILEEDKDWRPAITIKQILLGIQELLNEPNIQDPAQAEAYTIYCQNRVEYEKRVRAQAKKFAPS
UBC13 inh = UBC13 polyubiquitin chain formation inhibitors, primary screen, biochemical, TR-FRET, uHTS; inhibition, % at 20 µM; AID 485273, 2010; 330,000 compounds, 0.47% hits; Ubiquitin-conjugating enzyme E2 N (Homo sapiens), P61088; in the data active = inhibition above about 45%, passing the limit was not always enough
Target sequence (P61088 whole entry, looked up): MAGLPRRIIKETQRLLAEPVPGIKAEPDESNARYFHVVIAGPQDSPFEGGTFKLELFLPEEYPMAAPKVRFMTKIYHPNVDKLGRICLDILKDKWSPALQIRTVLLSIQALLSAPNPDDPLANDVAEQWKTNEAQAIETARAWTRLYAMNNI
NR3A LBD binder = binders of NR3A ligand-binding domain, primary screen, biophysical, differential scanning fluorimetry, uHTS; 340,000 compounds, 2.5% hits; NR3A LBD differential scanning fluorimetry, Tm shift; 0% = protein alone, 100% = glycine-bound protein; Tm shift relative to glycine control, % at 25 µM;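 active = melting temperature shift of at least 10% of the positive control shift, at one fixed dose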
hGIII sPLA2 conf = human group III sPLA2 inhibitors, confirmation, biochemical, QFRET, triplicate; shares compounds with HGIII-sPLA2 inh; recombinant hGIII-sPLA2, BODIPY PC-A2 QFRET fluorescence; inhibition, % at 12.2 µM; 2,000 compounds, 34% hits; AID 743280, 2014;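 active = mean inhibition across triplicates above the hit cutoff set in the earlier primary screen, cut at about 19% in these data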;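 also: 0% = enzyme with DMSO and 100% = DMSO wells lacking enzyme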
535nm interf = 535nm fluorescence optical interference, confirmation, artefact control for HGIII-sPLA2 inhibitor project, biochemical, QFRET | shares compounds with HGIII-sPLA2 inh | BODIPY FL product fluorescence interference | inhibition, % at 12.2 µM | 2,000 compounds, 8.5% hits | AID 743282, 2014;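 active = average inhibition above the solvent-only control mean plus 3 SD, cut at about 6% in these data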;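 also: 0% = DMSO with substrate plus product and 100% = DMSO with substrate alone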
535nm interf DR = 535nm fluorescence optical interference, dose response, artefact control for HGIII-sPLA2 inhibitor project, biochemical, QFRET. shares compounds with HGIII-sPLA2 inh. BODIPY FL product fluorescence interference, cell-free. IC50, µM. 240 tested, under 10 active;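 active = IC50 at or below 10 µM; inactive = IC50 above 10 µM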
Active calls of the source: *; . = no result shown.

SMILES	HGIII-sPLA2 inh	UBC9 SUMO inh	UBC13 inh	NR3A LBD binder	hGIII sPLA2 conf	535nm interf	others
CC(C)Oc1ccc(CSC(=N)N)cc1	29*	0	-2	-8	-4	-8
O=C(Nc1ccc(F)cc1)Nc1ccc(Oc2ncnc3cc(Cl)ccc23)nc1	1	15	-5	3	.	.
CN(CCCOC(=O)c1cccs1)C1CN(Cc2cn(Cc3ccccc3Cl)nn2)S(=O)(=O)C1 (stereo not given)	0	.	.	.	.	.
Cc1cc(C)cc(NC(=O)/C(C#N)=C/c2cn(CC(=O)NCc3ccco3)c3ccccc23)c1	-3	29	-14	3	.	.
Cc1ccccc1NC(=S)NC(=O)c1cncc(Br)c1	23*	-10	6	-1	7	2
COc1ccc(N2CCN(C(=S)Nc3cc(C)ccc3C)CC2)cc1	21*	4	0	-1	15	-6
Cc1onc(-c2ccc(Cl)cc2)c1-c1ccn(S(=O)(=O)c2ccccc2)n1	8	.	.	.	.	.
COC(=O)C1=CN(c2ccc(N3CCOCC3)cc2)C(N)=C(C#N)C1c1cccc(OC)c1OC (stereo not given)	20*	.	.	.	-5	-20
O=c1oc2ccccc2cc1-c1csc(NN=C2CCCC2)n1	20*	14	5	-7	7	-3
O=C(Cc1ccccc1)N/N=C/c1ccccc1OCc1ccc(Cl)cc1	-5	-27	-16	6	.	.
COCCNC(=O)COc1cc(=O)n(C)c2ccccc12	4	12	10	0	.	.
CCn1c(-c2csc3ccccc23)n[nH]c1=S	24*	4	-12	-4	22*	1
C[C@@H]1COc2cc(Br)ccc2S(=O)(=O)N1Cc1cn(Cc2ccccc2)nn1	-1	.	.	.	.	.
CCCCN1CNC(=S)N(Cc2ccccc2)C1	28*	4	10	3	19	-8
S=c1[nH]nc(COc2ccccc2)n1/N=C/c1ccco1	10	2	-1	0	.	.
C#CCN1CC(N(C)CCCO)CS1(=O)=O (stereo not given)	7	.	.	.	.	.
Cc1nn(CC(=O)Nc2ccc(Cl)cn2)c(C)c1Br	20*	7	-9	-1	8	-4
COc1ccc2c(c1)C1NC(=S)NC(C)(O2)C1C(=O)Nc1ccc(Cl)cc1 (stereo not given)	20*	9	-14	-8	15	-3
COC(=O)c1cc(Cl)ccc1NCC(N)c1ccccc1 (stereo not given)	20*	.	.	.	9	-15
N=C(N)SCc1ccccn1	-7	-44	3	-2	.	.
O=C(CN1CCN(C(=O)CCC(=O)N2CCC(c3ccccc3)=N2)CC1)Nc1cccc(F)c1	-2	.	.	.	.	.
CCN(CC)CC(=O)Nc1cc(N(C)C)nc2ccccc12	20*	6	-4	-2	11	-10
COc1ccccc1C(=O)NC1CCCCN(Cc2ccccc2C)C1=O (stereo not given)	3	.	.	.	.	.
S=C(NCC1CCCO1)Nc1ccc(Cl)cc1Cl (stereo not given)	25*	8	1	-7	3	-4
CCCCOc1ccc(C(=O)NC2CCCCN(Cc3cccc(Cl)c3)C2=O)cc1 (stereo not given)	-2	.	.	.	.	.
SMILES	HGIII-sPLA2 inh	UBC9 SUMO inh	UBC13 inh	NR3A LBD binder	hGIII sPLA2 conf	535nm interf	others
O=C(CCNC(=O)c1ccccc1Cl)Nc1cccc(C(F)(F)F)c1	-6	5	-4	-2	.	.
CCCCNC(=S)Nc1ccc2cn[nH]c2c1	21*	-8	-8	21*	6	-1
CCN(CC)C(=O)CSc1nnc(-c2cccs2)o1	-1	.	.	.	.	.
O=[N+]([O-])c1cc([N+](=O)[O-])c2c(=Nc3ccccc3)n(-c3ccccc3)n(O)c2c1	35*	29	-44	2	56*	19*
CN(C)c1ccc(/C=N\Nc2nc(-c3ccccc3)cc(=O)[nH]2)cc1	20*	6	-17	-1	7	2
COC1=C[C@H](C(=O)NC2CCN(Cc3ccccc3)CC2)[C@@]2(C)Cc3ccccc3[C@H]2CC1=O	-11	.	.	.	.	.
